# Reference: paper PMC7862700, “An all-to-all approach to the identification of sequence-specific readers for epigenetic DNA modifications on cytosine”
# Columns and labels:
# Test in all cases: DAPPL (digital affinity profiling via proximity ligation, sequencing); 10 mM Tris-HCl pH 7.5, 50 mM NaCl, 1 mM DTT, 4% glycerol, room temperature, 30 min; GST-TFs on glutathione beads, 16-mer random dsDNA library, 0.1% formaldehyde crosslink after washing; high values mean tight binding
# FLI1 = molecular target: T1, FLI1 (Homo sapiens, UniProt Q01543 1-452); conditions: protein: recombinant; tags: N-terminal GST; dsDNA, one strand shown
# T1 sequence: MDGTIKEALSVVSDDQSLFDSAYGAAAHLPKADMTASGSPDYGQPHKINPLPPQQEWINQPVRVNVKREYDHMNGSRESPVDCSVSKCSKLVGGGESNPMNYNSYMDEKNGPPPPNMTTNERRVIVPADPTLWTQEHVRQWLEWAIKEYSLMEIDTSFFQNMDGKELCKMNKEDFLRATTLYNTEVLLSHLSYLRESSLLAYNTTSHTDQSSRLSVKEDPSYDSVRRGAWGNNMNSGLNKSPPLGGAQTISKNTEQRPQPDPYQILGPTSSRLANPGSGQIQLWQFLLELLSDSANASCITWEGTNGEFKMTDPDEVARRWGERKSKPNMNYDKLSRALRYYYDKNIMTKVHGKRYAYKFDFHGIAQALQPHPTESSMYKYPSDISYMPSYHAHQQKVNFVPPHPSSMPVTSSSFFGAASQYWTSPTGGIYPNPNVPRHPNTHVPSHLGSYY
# Procedure, shortened: (§1)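 GST fusions of human transcription factors were expressed in yeast and captured with glutathione beads. Once given DNA barcodes and pooled alongside a tag-only sample, they were incubated for 30 min at room temperature with 200 nmole of a random double-stranded 16-mer DNA library in Tris/NaCl/DTT/glycerol buffer, then washed, crosslinked (0.1% formaldehyde), proximity-ligated, PCR-amplified and sequenced on an Illumina NextSeq500. The binding signal of each hexamer is its read frequency for a factor divided by its frequency for the tag-only sample.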
# ELK1 = molecular target: T2, ELK1 (Homo sapiens, UniProt P19419 1-428); conditions: protein: recombinant; tags: N-terminal GST; dsDNA, one strand shown
# T2 sequence: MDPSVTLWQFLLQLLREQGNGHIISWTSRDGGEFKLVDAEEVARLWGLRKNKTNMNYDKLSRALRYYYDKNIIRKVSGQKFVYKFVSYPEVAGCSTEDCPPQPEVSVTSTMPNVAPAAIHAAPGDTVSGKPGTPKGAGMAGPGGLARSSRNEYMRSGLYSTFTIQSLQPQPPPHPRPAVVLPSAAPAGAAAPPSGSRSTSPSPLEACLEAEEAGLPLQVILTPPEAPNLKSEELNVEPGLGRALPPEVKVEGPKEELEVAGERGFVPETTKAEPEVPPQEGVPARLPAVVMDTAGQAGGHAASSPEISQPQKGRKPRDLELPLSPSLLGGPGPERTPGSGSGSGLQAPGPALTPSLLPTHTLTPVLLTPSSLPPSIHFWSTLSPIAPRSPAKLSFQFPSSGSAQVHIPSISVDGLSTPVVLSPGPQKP
# Procedure, shortened: as §1
# GABPA = molecular target: T3, GABPA (Homo sapiens, UniProt Q06546 1-454); conditions: protein: recombinant; tags: N-terminal GST; dsDNA, one strand shown
# T3 sequence: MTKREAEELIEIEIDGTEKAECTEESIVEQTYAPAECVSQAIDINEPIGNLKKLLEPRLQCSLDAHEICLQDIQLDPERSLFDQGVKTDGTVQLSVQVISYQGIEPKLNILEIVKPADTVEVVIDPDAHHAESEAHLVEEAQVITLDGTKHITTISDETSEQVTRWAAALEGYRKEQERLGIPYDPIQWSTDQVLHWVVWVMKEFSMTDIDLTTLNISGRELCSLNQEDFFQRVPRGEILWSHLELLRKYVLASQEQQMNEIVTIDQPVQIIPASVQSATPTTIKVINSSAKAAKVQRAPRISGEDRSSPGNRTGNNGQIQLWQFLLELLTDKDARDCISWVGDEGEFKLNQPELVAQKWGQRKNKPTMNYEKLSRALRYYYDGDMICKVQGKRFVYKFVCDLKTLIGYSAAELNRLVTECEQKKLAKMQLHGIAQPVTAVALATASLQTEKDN
# Procedure, shortened: as §1
# ERG = molecular target: T4, ERG (Homo sapiens, UniProt P11308 1-479); conditions: protein: recombinant; tags: N-terminal GST; dsDNA, one strand shown
# T4 sequence: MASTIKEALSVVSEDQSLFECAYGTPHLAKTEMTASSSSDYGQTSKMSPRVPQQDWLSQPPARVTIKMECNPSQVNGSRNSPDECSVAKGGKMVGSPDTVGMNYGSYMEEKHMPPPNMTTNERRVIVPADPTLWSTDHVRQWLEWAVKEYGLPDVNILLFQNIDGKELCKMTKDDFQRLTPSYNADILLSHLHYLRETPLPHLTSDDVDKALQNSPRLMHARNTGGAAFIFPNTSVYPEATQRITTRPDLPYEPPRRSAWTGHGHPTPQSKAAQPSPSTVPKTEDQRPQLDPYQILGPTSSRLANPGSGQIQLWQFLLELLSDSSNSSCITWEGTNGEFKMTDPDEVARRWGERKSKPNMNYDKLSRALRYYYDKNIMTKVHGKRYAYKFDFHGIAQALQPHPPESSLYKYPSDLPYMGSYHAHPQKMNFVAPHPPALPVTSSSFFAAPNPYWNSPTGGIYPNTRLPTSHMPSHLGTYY
# Procedure, shortened: as §1
# ELF1 = ELF1 (Homo sapiens, UniProt P32519 1-619); conditions: protein: recombinant; tags: N-terminal GST; dsDNA, one strand shown
# ELF1, sequence (P32519 whole entry): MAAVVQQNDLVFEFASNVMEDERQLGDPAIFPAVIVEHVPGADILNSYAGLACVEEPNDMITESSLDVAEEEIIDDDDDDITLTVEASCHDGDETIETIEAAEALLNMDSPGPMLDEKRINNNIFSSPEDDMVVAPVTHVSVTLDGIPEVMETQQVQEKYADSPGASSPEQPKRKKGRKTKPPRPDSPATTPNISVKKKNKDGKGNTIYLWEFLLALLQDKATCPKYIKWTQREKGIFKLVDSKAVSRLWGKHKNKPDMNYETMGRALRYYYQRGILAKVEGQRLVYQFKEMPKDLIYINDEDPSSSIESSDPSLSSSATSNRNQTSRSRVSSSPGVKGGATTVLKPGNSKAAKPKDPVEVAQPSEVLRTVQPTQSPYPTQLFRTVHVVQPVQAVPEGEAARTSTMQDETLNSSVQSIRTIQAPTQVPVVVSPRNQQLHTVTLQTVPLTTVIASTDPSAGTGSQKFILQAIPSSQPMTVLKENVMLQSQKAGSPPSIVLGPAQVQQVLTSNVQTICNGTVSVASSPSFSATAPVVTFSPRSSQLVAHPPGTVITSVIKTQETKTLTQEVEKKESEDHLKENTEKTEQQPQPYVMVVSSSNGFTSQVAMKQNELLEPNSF
# Procedure, shortened: as §1
# EHF = molecular target: T5, EHF (Homo sapiens, UniProt Q9NZC4 1-300); conditions: protein: recombinant; tags: N-terminal GST; dsDNA, one strand shown
# T5 sequence: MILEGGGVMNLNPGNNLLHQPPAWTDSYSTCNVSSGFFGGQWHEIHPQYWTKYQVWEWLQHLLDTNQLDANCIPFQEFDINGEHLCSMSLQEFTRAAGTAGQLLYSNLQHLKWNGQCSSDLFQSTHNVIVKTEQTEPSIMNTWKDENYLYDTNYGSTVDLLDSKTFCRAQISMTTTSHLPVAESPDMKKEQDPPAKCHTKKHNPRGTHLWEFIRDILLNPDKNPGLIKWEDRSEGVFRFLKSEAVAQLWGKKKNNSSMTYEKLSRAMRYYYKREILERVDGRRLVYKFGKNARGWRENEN
# Procedure, shortened: as §1
# SPI1 = SPI1 (Homo sapiens, UniProt P17947 1-270); conditions: protein: recombinant; tags: N-terminal GST; dsDNA, one strand shown
# Procedure, shortened: as §1
# SPIB = SPIB (Homo sapiens, UniProt Q01892 1-262); conditions: protein: recombinant; tags: N-terminal GST; dsDNA, one strand shown
# SPIB, sequence (Q01892 whole entry): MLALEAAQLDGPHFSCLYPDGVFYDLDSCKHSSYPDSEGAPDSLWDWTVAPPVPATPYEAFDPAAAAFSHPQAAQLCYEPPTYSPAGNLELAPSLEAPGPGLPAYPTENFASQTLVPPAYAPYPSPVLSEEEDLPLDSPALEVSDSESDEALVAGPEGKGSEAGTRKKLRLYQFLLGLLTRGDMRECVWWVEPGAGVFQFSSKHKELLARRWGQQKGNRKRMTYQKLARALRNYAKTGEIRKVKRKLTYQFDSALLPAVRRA
# Procedure, shortened: as §1
# ELK3 = molecular target: T6, ELK3 (Homo sapiens, UniProt P41970 1-407); conditions: protein: recombinant; tags: N-terminal GST; dsDNA, one strand shown
# T6 sequence: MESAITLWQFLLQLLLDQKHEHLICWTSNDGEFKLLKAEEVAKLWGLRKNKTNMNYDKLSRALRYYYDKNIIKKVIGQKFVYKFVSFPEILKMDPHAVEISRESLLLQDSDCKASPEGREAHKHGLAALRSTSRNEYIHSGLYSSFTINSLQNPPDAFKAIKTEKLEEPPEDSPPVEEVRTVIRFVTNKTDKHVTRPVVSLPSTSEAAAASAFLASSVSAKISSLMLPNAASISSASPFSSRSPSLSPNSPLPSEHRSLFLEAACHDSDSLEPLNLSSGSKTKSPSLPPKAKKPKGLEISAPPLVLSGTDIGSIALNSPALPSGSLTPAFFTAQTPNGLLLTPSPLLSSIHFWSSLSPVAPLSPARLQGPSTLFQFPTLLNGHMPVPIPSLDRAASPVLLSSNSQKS
# Procedure, shortened: as §1
# FEV = molecular target: T7, FEV (Homo sapiens, UniProt Q99581 1-238); conditions: protein: recombinant; tags: N-terminal GST; dsDNA, one strand shown
# T7 sequence: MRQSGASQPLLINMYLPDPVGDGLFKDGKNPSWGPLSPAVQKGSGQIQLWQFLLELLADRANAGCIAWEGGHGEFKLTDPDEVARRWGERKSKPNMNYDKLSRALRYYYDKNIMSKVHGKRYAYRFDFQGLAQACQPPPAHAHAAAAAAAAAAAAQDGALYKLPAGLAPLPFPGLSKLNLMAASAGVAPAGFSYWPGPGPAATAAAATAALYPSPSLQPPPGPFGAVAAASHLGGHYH
# Procedure, shortened: as §1
# ETV5 = ETV5 (Homo sapiens, UniProt P41161 1-510); conditions: protein: recombinant; tags: N-terminal GST; dsDNA, one strand shown
# ETV5, sequence (P41161 whole entry): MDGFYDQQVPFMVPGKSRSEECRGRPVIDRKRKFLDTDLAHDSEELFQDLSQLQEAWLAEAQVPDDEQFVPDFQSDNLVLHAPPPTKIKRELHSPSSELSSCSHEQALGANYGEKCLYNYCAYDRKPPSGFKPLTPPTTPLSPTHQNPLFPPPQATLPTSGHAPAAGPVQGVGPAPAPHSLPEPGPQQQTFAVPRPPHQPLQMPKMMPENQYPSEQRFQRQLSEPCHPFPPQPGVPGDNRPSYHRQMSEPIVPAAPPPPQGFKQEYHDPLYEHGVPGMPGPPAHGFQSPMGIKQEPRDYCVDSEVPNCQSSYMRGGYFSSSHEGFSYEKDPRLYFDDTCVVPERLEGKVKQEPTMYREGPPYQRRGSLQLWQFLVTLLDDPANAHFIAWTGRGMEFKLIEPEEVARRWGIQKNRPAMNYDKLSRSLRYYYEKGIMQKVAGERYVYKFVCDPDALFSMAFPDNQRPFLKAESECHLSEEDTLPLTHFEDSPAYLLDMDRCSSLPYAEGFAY
# Procedure, shortened: as §1
# HSF1 = HSF1 (Homo sapiens, UniProt Q00613 1-529); conditions: protein: recombinant; tags: N-terminal GST; chain copies: 3; dsDNA, one strand shown
# HSF1, sequence (Q00613 whole entry): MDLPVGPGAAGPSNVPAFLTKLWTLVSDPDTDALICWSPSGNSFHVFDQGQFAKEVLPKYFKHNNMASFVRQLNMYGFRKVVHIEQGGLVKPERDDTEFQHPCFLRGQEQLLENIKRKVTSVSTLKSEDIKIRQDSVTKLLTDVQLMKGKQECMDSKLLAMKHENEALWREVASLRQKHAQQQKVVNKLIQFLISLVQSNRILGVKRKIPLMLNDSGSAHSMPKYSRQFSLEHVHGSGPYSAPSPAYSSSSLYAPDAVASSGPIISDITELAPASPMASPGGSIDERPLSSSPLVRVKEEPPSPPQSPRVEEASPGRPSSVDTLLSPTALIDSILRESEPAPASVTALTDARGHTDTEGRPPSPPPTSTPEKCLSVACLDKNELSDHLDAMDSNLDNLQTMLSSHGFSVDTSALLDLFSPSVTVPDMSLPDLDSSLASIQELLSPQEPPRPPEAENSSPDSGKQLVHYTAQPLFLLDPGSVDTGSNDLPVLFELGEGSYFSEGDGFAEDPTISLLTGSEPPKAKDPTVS
# Procedure, shortened: as §1
# SPIC = molecular target: T8, SPIC (Homo sapiens, UniProt Q8N5J4 1-248); conditions: protein: recombinant; tags: N-terminal GST; dsDNA, one strand shown
# T8 sequence: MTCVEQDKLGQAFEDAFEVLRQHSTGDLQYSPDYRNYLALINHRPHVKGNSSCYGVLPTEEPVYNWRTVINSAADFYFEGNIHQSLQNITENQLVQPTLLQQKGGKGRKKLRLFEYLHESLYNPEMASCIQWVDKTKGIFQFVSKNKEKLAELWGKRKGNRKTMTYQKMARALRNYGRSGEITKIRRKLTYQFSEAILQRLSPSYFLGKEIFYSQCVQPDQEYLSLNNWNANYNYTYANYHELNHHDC
# Procedure, shortened: as §1
# ELF4 = ELF4 (Homo sapiens, UniProt Q99607 1-663); conditions: protein: recombinant; tags: N-terminal GST; dsDNA, one strand shown
# ELF4, sequence (Q99607 whole entry): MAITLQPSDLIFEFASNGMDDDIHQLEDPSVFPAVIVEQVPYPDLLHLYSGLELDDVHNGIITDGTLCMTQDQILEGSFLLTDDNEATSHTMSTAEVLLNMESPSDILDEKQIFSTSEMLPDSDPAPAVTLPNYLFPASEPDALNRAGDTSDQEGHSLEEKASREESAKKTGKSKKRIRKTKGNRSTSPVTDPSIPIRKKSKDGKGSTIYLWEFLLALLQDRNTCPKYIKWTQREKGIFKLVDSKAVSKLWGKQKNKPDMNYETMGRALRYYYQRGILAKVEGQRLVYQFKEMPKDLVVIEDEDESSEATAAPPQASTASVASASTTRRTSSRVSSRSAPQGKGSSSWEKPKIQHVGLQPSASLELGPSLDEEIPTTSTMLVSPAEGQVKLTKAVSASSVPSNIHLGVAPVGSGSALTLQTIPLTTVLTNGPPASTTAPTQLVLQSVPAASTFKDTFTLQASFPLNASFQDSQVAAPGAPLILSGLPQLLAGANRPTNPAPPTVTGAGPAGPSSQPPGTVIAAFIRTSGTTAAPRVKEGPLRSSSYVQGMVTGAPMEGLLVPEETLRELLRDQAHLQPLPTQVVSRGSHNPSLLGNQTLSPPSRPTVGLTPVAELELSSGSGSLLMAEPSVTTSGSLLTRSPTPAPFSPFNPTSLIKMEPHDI
# Procedure, shortened: as §1
# ELK4 = molecular target: T9, ELK4 (Homo sapiens, UniProt P28324-2 1-405); conditions: protein: recombinant; tags: N-terminal GST; dsDNA, one strand shown
# T9 sequence: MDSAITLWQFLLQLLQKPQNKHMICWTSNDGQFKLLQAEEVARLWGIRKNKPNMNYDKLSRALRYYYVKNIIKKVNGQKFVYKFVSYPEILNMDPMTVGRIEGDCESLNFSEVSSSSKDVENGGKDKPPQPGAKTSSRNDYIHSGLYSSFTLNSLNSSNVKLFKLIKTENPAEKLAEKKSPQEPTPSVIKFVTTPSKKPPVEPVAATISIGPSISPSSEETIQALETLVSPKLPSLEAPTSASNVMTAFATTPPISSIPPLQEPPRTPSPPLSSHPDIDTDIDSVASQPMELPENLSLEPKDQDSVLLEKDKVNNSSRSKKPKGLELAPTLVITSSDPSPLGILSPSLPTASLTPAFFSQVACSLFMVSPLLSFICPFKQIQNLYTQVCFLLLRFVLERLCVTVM
# Procedure, shortened: as §1
# ETV2 = molecular target: T10, ETV2 (Homo sapiens, UniProt O00321 1-342); conditions: protein: recombinant; tags: N-terminal GST; dsDNA, one strand shown
# T10 sequence: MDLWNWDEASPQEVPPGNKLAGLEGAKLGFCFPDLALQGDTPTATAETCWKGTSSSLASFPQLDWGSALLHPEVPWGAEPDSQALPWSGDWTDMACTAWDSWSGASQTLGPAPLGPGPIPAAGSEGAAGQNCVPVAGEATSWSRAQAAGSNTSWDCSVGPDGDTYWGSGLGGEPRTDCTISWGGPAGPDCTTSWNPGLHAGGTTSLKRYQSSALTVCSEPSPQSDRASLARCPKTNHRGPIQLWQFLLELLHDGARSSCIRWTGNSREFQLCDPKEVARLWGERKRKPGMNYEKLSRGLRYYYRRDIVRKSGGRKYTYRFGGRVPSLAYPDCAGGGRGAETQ
# Procedure, shortened: as §1
# ELF3 = molecular target: T11, ELF3 (Homo sapiens, UniProt P78545 1-371); conditions: protein: recombinant; tags: N-terminal GST; dsDNA, one strand shown
# T11 sequence: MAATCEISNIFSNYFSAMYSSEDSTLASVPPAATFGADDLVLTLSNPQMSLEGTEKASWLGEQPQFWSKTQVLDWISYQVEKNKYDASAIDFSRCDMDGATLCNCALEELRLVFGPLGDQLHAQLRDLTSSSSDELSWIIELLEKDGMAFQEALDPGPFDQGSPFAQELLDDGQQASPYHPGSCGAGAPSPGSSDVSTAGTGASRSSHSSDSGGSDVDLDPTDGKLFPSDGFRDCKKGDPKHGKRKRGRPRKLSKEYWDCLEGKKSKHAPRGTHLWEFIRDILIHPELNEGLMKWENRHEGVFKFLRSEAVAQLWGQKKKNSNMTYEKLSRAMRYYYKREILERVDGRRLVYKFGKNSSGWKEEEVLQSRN
# Procedure, shortened: as §1
# CRX = CRX (Homo sapiens, UniProt O43186 1-299); conditions: protein: recombinant; tags: N-terminal GST; dsDNA, one strand shown
# CRX, sequence (O43186 whole entry): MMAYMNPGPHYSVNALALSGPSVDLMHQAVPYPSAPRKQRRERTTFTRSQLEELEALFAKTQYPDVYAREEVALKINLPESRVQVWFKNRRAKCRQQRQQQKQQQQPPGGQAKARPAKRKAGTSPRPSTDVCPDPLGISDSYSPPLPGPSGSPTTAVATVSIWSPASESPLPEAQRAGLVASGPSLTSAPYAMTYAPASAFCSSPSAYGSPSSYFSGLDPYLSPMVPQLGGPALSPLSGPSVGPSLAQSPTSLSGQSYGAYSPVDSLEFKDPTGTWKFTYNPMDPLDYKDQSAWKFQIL
# Procedure, shortened: as §1
# ETV1 = ETV1 (Homo sapiens, UniProt P50549 1-477); conditions: protein: recombinant; tags: N-terminal GST; dsDNA, one strand shown
# ETV1, sequence (P50549 whole entry): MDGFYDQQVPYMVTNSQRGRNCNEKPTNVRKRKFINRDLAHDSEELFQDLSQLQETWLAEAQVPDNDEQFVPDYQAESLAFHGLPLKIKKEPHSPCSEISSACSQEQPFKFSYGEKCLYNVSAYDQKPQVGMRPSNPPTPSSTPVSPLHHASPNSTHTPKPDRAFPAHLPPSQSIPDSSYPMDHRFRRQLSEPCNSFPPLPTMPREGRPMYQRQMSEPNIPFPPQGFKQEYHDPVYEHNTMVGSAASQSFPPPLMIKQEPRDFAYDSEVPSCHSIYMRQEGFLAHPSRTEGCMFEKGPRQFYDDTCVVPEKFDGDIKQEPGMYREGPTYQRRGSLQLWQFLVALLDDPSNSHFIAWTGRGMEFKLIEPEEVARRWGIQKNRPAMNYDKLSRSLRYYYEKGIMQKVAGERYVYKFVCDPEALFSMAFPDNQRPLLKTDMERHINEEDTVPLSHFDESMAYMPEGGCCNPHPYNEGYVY
# Procedure, shortened: as §1
sequence,measurement,setting,value
CAATAC,binding signal,FLI1,"1.25 fold enrichment (6-mer frequency, TF over GST control)"
same,binding signal,ELK1,"1.29 fold enrichment (6-mer frequency, TF over GST control)"
same,binding signal,GABPA,"1.23 fold enrichment (6-mer frequency, TF over GST control)"
same,binding signal,ERG,"1.23 fold enrichment (6-mer frequency, TF over GST control)"
same,binding signal,ELF1,"1.24 fold enrichment (6-mer frequency, TF over GST control)"
same,binding signal,EHF,"1.2 fold enrichment (6-mer frequency, TF over GST control)"
same,binding signal,SPI1,"1.25 fold enrichment (6-mer frequency, TF over GST control)"
same,binding signal,SPIB,"1.17 fold enrichment (6-mer frequency, TF over GST control)"
same,binding signal,ELK3,"1.28 fold enrichment (6-mer frequency, TF over GST control)"
same,binding signal,FEV,"1.27 fold enrichment (6-mer frequency, TF over GST control)"
same,binding signal,ETV5,"1.26 fold enrichment (6-mer frequency, TF over GST control)"
same,binding signal,HSF1,"1.07 fold enrichment (6-mer frequency, TF over GST control)"
same,binding signal,SPIC,"1.16 fold enrichment (6-mer frequency, TF over GST control)"
same,binding signal,ELF4,"1.23 fold enrichment (6-mer frequency, TF over GST control)"
same,binding signal,ELK4,"1.39 fold enrichment (6-mer frequency, TF over GST control)"
same,binding signal,ETV2,"1.22 fold enrichment (6-mer frequency, TF over GST control)"
same,binding signal,ELF3,"1.29 fold enrichment (6-mer frequency, TF over GST control)"
same,binding signal,CRX,"1.04 fold enrichment (6-mer frequency, TF over GST control)"
same,binding signal,ETV1,"1.3 fold enrichment (6-mer frequency, TF over GST control)"
